# Assay outcomes (PubChem BioAssay)
# Only some compounds are listed: those with a hit (about 4% of all), similar ones and a draw of the others.
# FBA Mtb inh = inhibitors of M. tuberculosis fructose-bisphosphate aldolase; P9WQA3; purified M. tuberculosis FBA, fluorescence read-out; inhibition, % at 1 µM; 2.3% of 360,000 active; AID 588726; in the data active = inhibition above about 27%;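 note: 0% = vehicle and 100% = reference inhibitor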
# Mtb UGM inh = Mtb UDP-galactopyranose mutase inhibition. P9WIQ1. purified UGM, fluorescence polarization probe displacement. inhibition, % at 10 µM. 0.06% of 320,000 active. AID 504406; in the data active = inhibition above about 10%, passing the limit was not always enough
# Rv3671c inh = inhibitors of M. tuberculosis serine protease Rv3671c; P9WHR9; inhibition, % at 5.96 µM; 0.048% of 320,000 active; AID 2606; in the data active = inhibition above about 38%;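 note: extracellular domain of Rv3671c used as enzyme; 0% = enzyme with DMSO and 100% = no enzyme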
# RecA intein inh = blocks M. tuberculosis RecA intein splicing | cell-free RecA intein splicing, fluorescence | inhibition, % (no concentration beside the values) | 0.75% of 290,000 active | AID 2221; in the data active = inhibition above about 30%;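 note: 0% = vehicle wells and 100% = reference inhibitor control wells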
# Target sequence (P9WHJ3 whole entry, looked up): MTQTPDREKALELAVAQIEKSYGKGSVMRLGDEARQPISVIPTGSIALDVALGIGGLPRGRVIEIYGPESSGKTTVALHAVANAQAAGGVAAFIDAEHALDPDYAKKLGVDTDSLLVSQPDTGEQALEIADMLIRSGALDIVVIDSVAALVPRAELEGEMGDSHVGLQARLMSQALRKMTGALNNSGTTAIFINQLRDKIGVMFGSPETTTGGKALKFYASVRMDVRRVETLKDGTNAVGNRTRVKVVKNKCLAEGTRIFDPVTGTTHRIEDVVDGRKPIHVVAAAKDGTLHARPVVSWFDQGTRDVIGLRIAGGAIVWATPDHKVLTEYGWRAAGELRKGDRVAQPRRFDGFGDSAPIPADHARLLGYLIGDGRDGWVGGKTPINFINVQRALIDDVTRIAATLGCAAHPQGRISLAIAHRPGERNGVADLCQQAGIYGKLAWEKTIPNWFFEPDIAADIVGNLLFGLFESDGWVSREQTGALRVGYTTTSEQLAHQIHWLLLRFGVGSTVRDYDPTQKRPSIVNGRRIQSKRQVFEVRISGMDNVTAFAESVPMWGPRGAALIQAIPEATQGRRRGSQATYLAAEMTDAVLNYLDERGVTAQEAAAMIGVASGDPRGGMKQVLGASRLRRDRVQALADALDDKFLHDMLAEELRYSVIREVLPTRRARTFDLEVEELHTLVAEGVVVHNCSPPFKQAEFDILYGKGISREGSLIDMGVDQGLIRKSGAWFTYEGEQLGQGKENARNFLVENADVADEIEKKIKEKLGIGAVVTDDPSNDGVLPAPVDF
# GDH-TPI counter = counter-screen for M. tuberculosis FBA inhibitors: GDH-TPI coupled enzymes | AID 588335 | inhibition, % at 4.8 µM | 1.2% of 360,000 active | GDH-TPI coupled enzyme counterscreen, NADH absorbance; in the data active = inhibition above about 30%;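 note: 0% = DMSO wells and 100% = wells lacking the enzyme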
# Mtb bLac sens = beta-lactam sensitization of Mtb H37Rv; AID 434955; inhibition, % at 25 µM; M. tuberculosis H37Rv growth with meropenem, percent inhibition; 0.27% of 330,000 active; call rule not given here;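 note: growth measured after seven days incubation then overnight dye step; 0% = bacteria only wells and 100% = bacteria with antibiotic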
# Active calls of the source: *; i = inactive; ? = inconclusive; . = not tested or not shown; + = active, no number.
SMILES,FBA Mtb inh,Mtb UGM inh,Rv3671c inh,RecA intein inh,GDH-TPI counter,Mtb bLac sens
CCOP(=O)(OCC)c1nc(/C=C/c2ccccc2)oc1NCc1ccccc1,+,-1.7,3.5,-3.9,37.4*,-5.5
CCc1ccc(/C=C2\Oc3c(ccc(O)c3CN3CCN(CCO)CC3)C2=O)cc1,-3.2,2.3,0.6,-5.1,35.4*,-11.0
Cc1c(C(=O)N/N=C/c2cccnc2)sc(N)c1C#N,2.0,-1.7,.,-0.3,31.0*,4.2
Cc1c(C)c2cc(Cl)c(OC(C)C(=O)NCCN3CCOCC3)cc2oc1=O (stereo not drawn),19.8,1.2,0.8,-0.7,0.0,-1.0
CC1CCN(C(=O)c2cc(Cl)nc3ccccc23)CC1,2.1,1.5,2.1,-5.5,-0.7,-5.9
CCN(CC)Cc1nc2nc(Cl)c(Cl)nc2[nH]1,1.1,.,.,.,37.2*,.
Cc1cccnc1NC(=S)NC(=O)/C=C/c1ccco1,-0.4,-3.2,-2.0,-5.8,16.3,-12.4
Cc1c(OCC(=O)N2CCN(c3ccccc3)CC2)ccc2c3c(c(=O)oc12)CCCC3,-6.8,2.4,-0.9,0.7,-8.2,-3.5
CN(c1ccccc1C(=O)NCc1ccccn1)S(C)(=O)=O,3.1,-1.7,2.5,-4.5,0.9,-7.4
Cc1ccc(N=Nc2c(N)nn3c(C)cc(C)nc23)cc1,-7.1,-1.3,-6.7,-2.9,39.5*,90.8
COc1cccc2c(=O)c3c(cnn3C)n(C)c12,+,7.0,-0.4,i,1.1,7.9
CN1CCN(CCCNC(=O)CCN2C(=O)COc3ccccc32)CC1,0.6,-1.7,-9.8,0.9,2.6,2.1
N#Cc1nc(-c2ccc(Cl)cc2)oc1NCc1ccco1,174.8*,-3.2,-14.6,-0.1,7.1,19.9
CCCn1c(-c2ccc[nH]c2=O)nc2cc(C)c(C)cc21,115.3*,0.3,6.3,-2.9,2.2,-2.3
CCN(C(=O)c1cc2c(=O)n3ccccc3nc2n1C)C1CCCCC1,+,1.1,-2.2,-206.3,0.5,-1.8
CCCC(=O)Nc1ccc2nn(-c3ccc(OC)cc3)nc2c1,+,2.9,-10.7,5.1,24.8,18.5
Cn1c(-c2ccccc2)c(C(=O)CC#N)c2ccccc21,2.8,-3.6,-1.3,-1.3,-2.2,1.1
COc1ccccc1-c1nc(C#N)c(N2CCN(C(=O)c3ccco3)CC2)o1,15.9,-0.6,-4.8,2.9,5.3,-3.5
O=C1CS/C(=N/N=C/c2ccncc2)N1,-3.3,0.5,-0.2,0.4,29.5,-1.8
NC(=Nc1ccccc1)NC(=O)c1nc(Cl)c(N)nc1N,23.0,0.4,3.3,-4.3,22.3,5.2
COc1ccc(-c2cc3ccccc3n2CC(O)CN2CCOCC2)cc1 (stereo not drawn),19.4,2.2,4.9,-0.6,0.6,-11.8
Cc1nc(N/N=C/c2cccnc2)cc(N2CCOCC2)n1,-1.6,.,.,.,30.7*,.
CC(C)Sc1nc(N)c2c3c(sc2n1)CN(C)CC3,26.0,-0.7,1.2,-6.5,23.3,-4.8
COC(=O)[C@]1(C)N[C@H](c2ccc(-c3cccc(Cl)c3)cc2)[C@@H]2C(=O)N(C)C(=O)[C@@H]21,1.1,-2.5,3.3,.,-4.0,-4.0
CCCc1cc(=O)oc2c(CN3CCCC3)c(O)c(Cl)cc12,+,2.9,-4.4,-135.5,22.2,-5.7
SMILES,FBA Mtb inh,Mtb UGM inh,Rv3671c inh,RecA intein inh,GDH-TPI counter,Mtb bLac sens
CC1(c2ccccc2Cl)NC(=O)N(CC(=O)N2CCN(S(=O)(=O)c3ccccc3)CC2)C1=O (stereo not drawn),0.5,1.0,-6.1,-1.5,16.5,0.8
Nc1ccc2[nH]ncc2c1,25.9,-3.7,2.5,61.4*,2.4,1.8
COCCCNC(=O)c1cc2cc3cc(OC)ccc3nc2o1,121.5*,4.8,1.0,-5.5,8.6,1.4
O=C(O)c1cc2ccc3cccc4ccc(c1)c2c34,167.9*,-0.2,-4.8,-2.9,27.0,12.3
COc1cc(-c2cc3nc(NCc4cccc(Cl)c4)ccn3n2)cc(OC)c1OC,15.0,.,.,.,3.1,.
CCOC(=O)Cc1c(C)c2c(O)cc(O)cc2oc1=O,121.0*,0.6,-0.8,-135.0,18.8,-7.5
COc1ccccc1NC1SC(=O)N(c2ccccc2)C1=O (stereo not drawn),3.6,0.4,-8.5,2.8,0.0,-1.1
O=C(Oc1ccc(C(=S)N2CCOCC2)cc1)c1ccc([N+](=O)[O-])cc1[N+](=O)[O-],0.0,-1.4,-6.8,45.8*,8.9,12.8
COc1ccc(-c2csc(C(O)c3ccccc3)n2)cn1 (stereo not drawn),-2.1,.,.,.,5.3,.
COc1ccc(CNc2ncnc3c2[nH]c2ccccc23)cc1,16.8,0.3,-1.1,5.8,10.3,5.4
COc1cccc(COC(=O)C(Cc2ccccc2)NC(=O)c2ccco2)c1 (stereo not drawn),-1.6,.,.,.,-1.8,.
CC(C)OC(=O)/C(=C/c1ccc2c(c1)c1ccccc1n2C)NC(=O)c1ccccc1,-0.3,0.0,-26.0,1.3,34.5*,6.1
COc1ccc2cc(C=O)n(C)c2c1,1.7,0.1,-5.8,.,44.5*,-6.1
Cn1cnc([N+](=O)[O-])c1Oc1cccc2ccccc12,-0.1,1.8,-2.9,36.2*,13.5,93.2
NS(=O)(=O)c1cccc(NC(=O)CN2CCC(Cc3ccccc3)CC2)c1,-1.7,?,7.3,-1.7,0.6,-10.8
CCOC(=O)C1=C[C@@H](C(C)(C)C)N(S(=O)(=O)c2ccc([N+](=O)[O-])cc2)[C@H]1c1ccccc1,-1.7,.,.,.,.,.
CCN=c1scc(C)n1/N=C/c1cc(Br)c(O)c(OC)c1,0.3,-1.1,1.2,-15.3,31.7*,0.4
COc1cccc(NC(=O)C(=O)c2cn(CC(=O)N3CCCC3)c3ccccc23)c1,-0.7,-2.1,1.6,3.2,31.0*,1.5
CCOc1ccc(S(=O)(=O)NCCCN2CCOCC2)cc1,-3.7,2.9,-7.0,-1.8,-0.8,-2.3
O=C(c1ccoc1)N1CCN(c2cc(-c3ccco3)nc3cc(-c4ccccc4)nn23)CC1,112.8*,.,.,.,27.8,.
C#CCn1c(=NC(=O)c2cccs2)sc2cccc(OC)c21,6.4,3.1,-37.0,-5.0,30.8*,7.8
COc1ccc(NC(=O)CSc2nnc3ccc(-c4ccccn4)nn23)c(OC)c1,0.0,1.1,-1.6,-3.7,2.8,-4.5
COc1ccc2ccc3cccc[n+]3c2c1,133.7*,.,.,.,-1.5,.
O=C(CCl)Nc1ccccc1C(=O)Nc1ccc2c(c1)OCO2,-1.0,-1.1,-4.5,37.9*,7.6,98.9
CCOC(=O)c1sc2nc(N3CCOCC3)c3c(c2c1N)CCC3,124.9*,-2.0,-9.0,-0.4,30.3,0.7
Cc1ccc(SC/C(O)=C(\C#N)c2nc3ccccc3s2)cc1,-1.3,-4.1,9.0,1.2,32.4*,15.4
CC(C)OCCCNc1ncnc2c1[nH]c1ccccc12,17.6,-2.5,2.7,-1.9,10.8,?
